Test results published in PubChem BioAssay AID1159580 (chemical genetic matrix, 2015).
The campaign covered roughly 5,500 compounds. About 2,000 (36%) were called active. Not shown: some 18% with an inconclusive outcome. Rule as the data show it: active = normalized growth mostly below about 0.91 (no sharp cut-off); inconclusive = no clear call, values can overlap the other calls; inactive = mostly above about 0.92. This is one part of the list.

Experiment: chemical genetic growth profiling, strain panel (AID 1159580);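 also: tested at 20 µM; growth read once vehicle control cultures reached saturation at 30 °C; 1 = growth at the plate median or of vehicle wells; lower values mean less growth of the strain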
Settings: S. cerevisiae deletion strains, growth OD
[1] = locus YAR019C, strain CDC15, active compounds read low
[2] = locus YBL105C, strain PKC1, active compounds read low
[3] = locus YBR135W, strain CKS1, active compounds read low
[4] = locus YBR136W, strain MEC1, active compounds read low
[5] = locus YBR160W, strain CDC28, active compounds read low
[6] = locus YDL017W, strain CDC7, active compounds read low
[7] = locus YDL028C, strain MPS1, active compounds read low
[8] = locus YDL101C, strain DUN1, active compounds read low
[9] = locus YDL108W, strain KIN28, active compounds read low
[10] = locus YDL132W, strain cdc53, active compounds read low
[11] = locus YDL214C, strain PRR2, active compounds read low
[12] = locus YDR052C, strain DBF4, active compounds read low
[13] = locus YDR054C, strain cdc34, active compounds read low
[14] = locus YDR226W, strain ADK1, active compounds read low
[15] = locus YDR477W, strain SNF1, active compounds read low
[16] = locus YER123W, strain YCK3, active compounds read low
[17] = locus YER133W, strain GLC7, active compounds read low
[18] = locus YFL009W, strain cdc4, active compounds read low
[19] = locus YFL029C, strain CAK1, active compounds read low
[20] = locus YFR003C, strain YPI1, active compounds read low
[21] = locus YFR019W, strain FAB1, active compounds read low
[22] = locus YFR028C, strain CDC14, active compounds read low
[23] = locus YGR040W, strain KSS1, active compounds read low
[24] = locus YGR052W, strain FMP48, active compounds read low
[25] = locus YGR092W, strain DBF2, active compounds read low
[26] = locus YHR030C, strain SLT2, active compounds read low
[27] = locus YHR079C, strain IRE1, active compounds read low
[28] = locus YHR082C, strain KSP1, active compounds read low
[29] = locus YHR205W, strain SCH9, active compounds read low
[30] = locus YIL147C, strain SLN1, active compounds read low
[31] = locus YJL095W, strain BCK1, active compounds read low
[32] = locus YJL128C, strain PBS2, active compounds read low
[33] = locus YJL157C, strain FAR1, active compounds read low
[34] = locus YJR016C, strain ILV3, active compounds read low
[35] = locus YJR066W, strain TOR1 (second series), active compounds read low
[36] = locus YJR066W, strain TOR1, active compounds read low
[37] = locus YKL048C, strain ELM1, active compounds read low
[38] = locus YKL067W, strain YNK1, active compounds read low
[39] = locus YKL101W, strain HSL1, active compounds read low
[40] = locus YKL193C, strain SDS22, active compounds read low
[41] = locus YKL203C, strain TOR2, active compounds read low
[42] = locus YLR113W, strain HOG1, active compounds read low
[43] = locus YLR133W, strain CKI1, active compounds read low
[44] = locus YLR403W, strain SFP1, active compounds read low
[45] = locus YML070W, strain DAK1, active compounds read low
[46] = locus YMR001C, strain CDC5, active compounds read low
[47] = locus YMR205C, strain PFK2 (second series), active compounds read low
[48] = locus YMR277W, strain FCP1, active compounds read low
[49] = locus YNL006W, strain LST8, active compounds read low
[50] = locus YNL020C, strain ARK1, active compounds read low
[51] = locus YNL161W, strain CBK1, active compounds read low
[52] = locus YNL183C, strain NPR1, active compounds read low
[53] = locus YNL207W, strain RIO2, active compounds read low
[54] = locus YNL222W, strain SSU72, active compounds read low
[55] = locus YNL307C, strain MCK1 (second series), active compounds read low
[56] = locus YOL078W, strain AVO1, active compounds read low
[57] = locus YOL136C, strain PFK27, active compounds read low
[58] = locus YOR061W, strain CKA2, active compounds read low
[59] = locus YOR119C, strain RIO1, active compounds read low
[60] = locus YOR231W, strain MKK1, active compounds read low
[61] = locus YOR329C, strain SCD5, active compounds read low
[62] = locus YPL031C, strain PHO85, active compounds read low
[63] = locus YPL153C, strain RAD53, active compounds read low
[64] = locus YPL204W, strain HRR25, active compounds read low
[65] = locus YPL209C, strain IPL1, active compounds read low
[66] = locus YPL256C, strain CLN2, active compounds read low
[67] = locus YPR025C, strain CCL1, active compounds read low
[68] = locus YPR106W, strain ISR1, active compounds read low
[69] = locus YPR111W, strain DBF20, active compounds read low
[70] = strain NNK1, active compounds read low
[71] = strain TSCII, active compounds read low

Measured: normalized growth

Cc1onc(-c2c(Cl)cccc2Cl)c1C(=O)NC(C)(C)CC(C)(C)C
inactive: [1] 0.998 | [2] 0.99 | [3] 0.991 | [4] 0.989 | [5] 0.997 | [6] 0.997 | [7] 0.976 | [8] 0.994 | [9] 0.983 | [10] 0.992 | [11] 0.945 | [12] 0.991 | [13] 0.995 | [14] 0.999 | [15] 0.977 | [16] 0.919 | [17] 0.97 | [18] 0.995 | [19] 0.998 | [20] 0.992 | [21] 0.972 | [22] 0.995 | [23] 0.956 | [24] 1.04 | [25] 0.969 | [26] 1.12 | [27] 1.05 | [28] 1.08 | [29] 0.955 | [30] 0.99 | [31] 1.07 | [32] 0.945 | [33] 0.953 | [34] 0.992 | [35] 0.951 | [36] 1.09 | [37] 0.982 | [38] 0.961 | [39] 0.953 | [40] 0.996 | [41] 1.04 | [42] 0.962 | [43] 0.965 | [44] 0.927 | [45] 0.932 | [46] 0.998 | [47] 0.966 | [48] 0.998 | [49] 0.988 | [50] 0.971 | [51] 0.995 | [52] 1.03 | [53] 0.991 | [54] 0.989 | [55] 1 | [56] 0.992 | [57] 0.95 | [58] 0.959 | [59] 0.992 | [60] 1.02 | [61] 0.994 | [62] 0.979 | [63] 0.964 | [64] 0.977 | [65] 0.993 | [66] 1.08 | [67] 0.992 | [68] 0.993 | [69] 0.989 | [70] 0.99 | [71] 0.995

CC(C)(C)c1ccc(C(=O)NNc2c(Cl)cccc2Cl)cc1
active: [42] 0.726 | [66] 0.834
inactive: [1] 0.977 | [2] 0.952 | [3] 0.948 | [4] 0.97 | [5] 0.958 | [6] 0.973 | [7] 0.98 | [8] 0.985 | [9] 0.965 | [10] 0.968 | [11] 0.9 | [12] 0.974 | [13] 0.981 | [14] 0.986 | [15] 0.948 | [16] 0.904 | [17] 0.939 | [18] 0.975 | [19] 0.978 | [20] 0.974 | [21] 0.933 | [22] 0.973 | [23] 0.918 | [24] 0.946 | [25] 0.894 | [26] 0.864 | [27] 0.885 | [28] 0.974 | [29] 0.86 | [30] 0.974 | [31] 0.898 | [32] 0.878 | [33] 0.88 | [34] 0.966 | [35] 0.868 | [36] 0.959 | [37] 0.954 | [38] 0.892 | [39] 0.89 | [40] 0.974 | [41] 1.01 | [43] 0.89 | [44] 0.893 | [45] 0.862 | [46] 0.971 | [47] 0.888 | [48] 0.971 | [49] 0.978 | [50] 0.889 | [51] 0.981 | [52] 0.887 | [53] 0.974 | [54] 0.969 | [55] 0.902 | [56] 0.967 | [57] 0.85 | [58] 0.874 | [59] 0.985 | [60] 0.832 | [61] 0.981 | [62] 0.935 | [63] 0.92 | [64] 0.947 | [65] 0.968 | [67] 0.962 | [68] 0.944 | [69] 0.995 | [70] 0.943 | [71] 0.972

Cc1onc(-c2c(Cl)cccc2Cl)c1C(=O)NNc1c(Cl)cccc1Cl
inactive: [1] 0.962 | [2] 0.978 | [3] 0.986 | [4] 0.977 | [5] 0.975 | [6] 0.977 | [7] 0.97 | [8] 0.976 | [9] 0.971 | [10] 0.978 | [11] 0.941 | [12] 0.99 | [13] 0.972 | [14] 0.982 | [15] 0.932 | [16] 0.961 | [17] 0.961 | [18] 0.974 | [19] 0.983 | [20] 0.98 | [21] 0.972 | [22] 0.97 | [23] 0.941 | [24] 0.998 | [25] 0.987 | [27] 0.957 | [28] 1.01 | [29] 0.956 | [30] 0.977 | [31] 0.907 | [32] 0.923 | [33] 0.976 | [34] 0.988 | [35] 0.96 | [36] 0.957 | [37] 0.981 | [38] 0.941 | [39] 0.949 | [40] 0.986 | [41] 1.03 | [43] 0.976 | [44] 0.967 | [45] 0.942 | [46] 0.976 | [47] 0.963 | [48] 0.967 | [49] 0.979 | [50] 0.988 | [51] 0.989 | [52] 1 | [53] 0.991 | [54] 0.977 | [55] 0.972 | [56] 0.982 | [57] 0.956 | [58] 0.974 | [59] 0.957 | [60] 0.927 | [61] 0.981 | [62] 0.937 | [63] 0.921 | [64] 0.945 | [65] 0.986 | [66] 0.858 | [67] 0.976 | [68] 0.96 | [69] 0.956 | [70] 0.986 | [71] 0.983
active: [26] 0.794 | [42] 0.827
